Cycloheximide cs: counter-screen hit for Shiga toxin inhibitors, cycloheximide | max response, % | cell reporter, cycloheximide protein synthesis inhibition counterscreen | 12% of 300,000 active; in the data active = max response mostly above about 13%, no sharp cut-off; inactive = mostly below about 14%; also: read at 38.3 µM for the half of the compounds with a filed dose; 0% is about no effect
Giardia FBPA inh: inhibitors of Giardia lamblia fructose-1,6-bisphosphate aldolase; AID 2451; purified Giardia FBPA; 0.71% of 290,000 active; Potency, µM (doses to about 59.6 µM), for the others: at the top dose activity, negative = inhibition, actives largely listed as inhibitors; also: potency is read from the fitted curve at half-maximal effect; % is scaled to controls: 0 for no effect and ±100 for the full control effect; nearly all actives have a fitted effect of over 55% in size
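40 nM FBPA preincubated 10 min at RT with compound (up to 57.5 uM final), then substrate plus GAPDH/TPI/NAD/arsenate coupling and diaphorase/resazurin added. Fluorescence read after 20 min at RT, 525/598 nm.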
Tb PYK inh: inhibitors of Trypanosoma brucei pyruvate kinase; Q57TT1; TbPYK enzyme, Kinase-Glo Plus ATP luminescence, 45 min; Potency, µM (doses to about 76.8 µM), inactives show top-dose activity, negative = inhibition, hits mostly inhibitors; 0.12% of 410,000 active; also: potency is read from the fitted curve at half-maximal effect; % is scaled to controls: 0 for no effect and ±100 for the full control effect; nearly all actives have a fitted effect of over 50% in size
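Assay buffer: 50 mM TEA pH 7.2, 100 mM KCl, 10 mM MgCl2, 0.05% BSA, 0.01% Tween-20. Pyruvate kinase from T. brucei plus substrate met compound, then ADP (130 uM final). Luminescence was read post 45 min RT.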
RE007 growth inh: less growth of the S. pombe RE007 Vpr strain; S. pombe RE007 Vpr strain, BacTiter-Glo ATP luminescence, 24 h; Potency, µM (titrated, usually from 92.2 µM), for the others: at the top dose activity change, negative = less growth, actives largely listed as inhibitors; 0.21% of 360,000 active; active = well fitted falling curve with a large enough effect; inconclusive = small, poorly fitted or top-dose-only effect; inactive = no such curve, though single readings can be large or run the other way; also: potency is read from the fitted curve at half-maximal effect; % is scaled to controls: 0 for no effect and ±100 for the full control effect; nearly all actives have a fitted effect of over 50% in size
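Fission yeast RE007 carrying one integrated HIV-1 vpr copy, seeded at OD 0.01 in PMG+AL medium with 23 nL pinned compound. Grown 24 h at 30 degrees; viability read by BacTiter-Glo luminescence after 5 min.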
Shiga inhibitor: blocks Shiga toxin action in Vero cells. Vero cells, Shiga toxin protein synthesis inhibition reporter. inhibition, % at 38.7 µM. 9.2% of 290,000 active. AID 2315; in the data active = inhibition mostly above about 28%, no sharp cut-off; inactive = mostly below about 43%; also: 0% is about no effect
LmPK inhibitor: LmPK (Leishmania mexicana) enzyme inhibition | Q27686 | purified LmPK, Kinase-Glo ATP luminescence, 1 h | Potency, µM (series often up to 57.5 µM), inactives show top-dose activity change, negative = inhibition, hits mostly inhibitors | 0.37% of 290,000 active | AID 1721; also: potency is read from the fitted curve at half-maximal effect; % is scaled to controls: 0 for no effect and ±100 for the full control effect
Target sequence (Q27686 whole entry, looked up): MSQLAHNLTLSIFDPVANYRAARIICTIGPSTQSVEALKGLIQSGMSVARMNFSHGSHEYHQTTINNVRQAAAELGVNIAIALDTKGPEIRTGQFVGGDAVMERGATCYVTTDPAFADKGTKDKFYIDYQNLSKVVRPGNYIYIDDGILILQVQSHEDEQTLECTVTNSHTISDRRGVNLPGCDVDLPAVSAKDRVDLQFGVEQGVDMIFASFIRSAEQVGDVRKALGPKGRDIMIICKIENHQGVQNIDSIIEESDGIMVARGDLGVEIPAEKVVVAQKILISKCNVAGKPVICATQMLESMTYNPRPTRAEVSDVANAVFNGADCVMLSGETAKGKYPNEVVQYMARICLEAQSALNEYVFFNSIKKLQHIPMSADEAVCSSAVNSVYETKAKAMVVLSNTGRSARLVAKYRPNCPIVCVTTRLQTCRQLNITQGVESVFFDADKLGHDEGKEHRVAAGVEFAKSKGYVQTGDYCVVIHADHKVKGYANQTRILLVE
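Pyruvate kinase activity monitored as ATP production (luciferase luminescence). Conditions: 0.1 nM enzyme, 0.5 mM PEP, 0.1 mM ADP, 1 h, RT; normalized against uninhibited and no-enzyme wells.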
Starred values were filed as active, the others as inactive; i = inactive; ? = inconclusive; . = no result given; [ ] = another dose, or the depositor's remark. The sample as a whole holds a higher share of hits than the screen did. Unless noted, calls follow the shape of the dose curve; as a rule, active = well fitted curve in the direction sought with a large enough effect; inconclusive = small, poorly fitted or top-dose-only effect, or another doubt; inactive = no such curve, though single readings can be large; an effect the other way counts as inactive or inconclusive.

SMILES	Cycloheximide cs	Giardia FBPA inh	Tb PYK inh	RE007 growth inh	Shiga inhibitor	LmPK inhibitor
CCOC(=O)[C@]12Cc3ccc(C)cc3[C@H]1N(C1CCCCC1)C(=O)c1cc(OC)ccc12	.	.	-11%	16µM*	.	.
COc1ccc(NC(=O)Cn2c(=O)n(-c3ccccc3)c(=O)c3c4c(sc32)CCCC4)cc1	.	.	5%	.	.	.
O=C(/C(=C(\[O-])c1ccccc1)[n+]1ccc2ccccc2c1)c1ccc(Cl)cc1	28	-10%	5%	-16%	68*	1%
CN(C)c1ccc(/C=C(\C#N)c2ccccc2)cc1	57*	2%	-3%	-17%	63*	0%
Nc1ccc(Br)cc1-c1nc2ccccc2[nH]c1=O	20	1%	-1%	-2%	75*	5%
O=[N+]([O-])c1ccc(N2CCCCC2)cc1NCCOc1ccccc1	-2	3%	-3%	-7%	-3	0%
CC1=C(C(=O)Nc2ccccc2)C(c2sccc2C)n2nnnc2N1 (configuration not stated)	5	-3%	.	.	-2	3%
C#CCNC(=O)C1=C[C@H](C2CCCCC2)C[C@H](OCCCCO)O1	-2	-15%	-1%	2%	-1	8%
Cc1ccc(C(NC(=O)CN2C(=O)NC3(CCCC3)C2=O)c2ccccc2)cc1 (configuration not stated)	.	.	0%	6%	.	.
COc1ncc2nc(-c3cc(F)cc(F)c3)c(=O)n(-c3ccccc3)c2n1	.	8%	.	.	.	.
O=C(Nc1ccc(F)c(F)c1)c1cc(S(=O)(=O)NCc2ccc3c(c2)OCO3)ccc1F	.	.	0%	.	.	.
CCCC(c1nnnn1CCOC)N1CCN(c2nc3ccccc3s2)CC1 (configuration not stated)	4	3%	-21%	5%	14	-7%
CC#CC(=O)N1CCCC(Cc2cccc(OC)c2)(C(=O)OCC)C1 (configuration not stated)	43*	0%	-3%	1%	33*	-2%
CN(CC(=O)N1CCN(c2ccccn2)CC1)S(=O)(=O)c1ccccc1	43*	6%	-5%	-6%	50*	-6%
CCN(CC(=O)Nc1ccc(OC)cc1)CC(=O)Nc1ccc2c(c1)OCO2	.	.	-4%	-12%	.	.
Cc1ccc(SCC(=O)Nc2ccccc2C(=O)O)cc1	29*	2%	-17%	0%	117*	-29%
Cc1cc2nc(-c3cccnc3SCC(=O)NC3CC3)[nH]c2cc1C	23*	?	.	.	52*	14µM*
COc1ccc(CC(=O)Nc2ccc(/C(C)=N\NC(=O)c3ccc(Br)o3)cc2)cc1	42*	-4%	-9%	-10%	44*	0%
C[C@@]12CCC(=O)C=C1CC[C@H]1[C@H]3CC[C@](O)(C(=O)CO)[C@]3(C)CC(=O)[C@@H]12	.	-5%[21.7 µM]	.	.	.	.
CCCCOC(=O)Nc1cccc(C(=O)OCC)c1	21*	5%	1%	-6%	83*	-3%
CCOC(=O)C1=C(C)Nc2ccc(C)cc2S1	-2	-21%	-15%	-2%	8	4%
C=CCN1C(=O)/C(=C/C=C2/N(CC)c3ccc(S(=O)(=O)N(C)C)cc3N2CC)SC1=S	-4	-23%	-25%	11%	-11	-16%
O=C(c1cc(-c2ccc(F)cc2)on1)N1CCCCCC1	46*	5%	8%	1%	115*	-3%
c1ccc(C(c2nnnn2Cc2ccco2)N2CCN(c3nc4ccccc4s3)CC2)cc1 (configuration not stated)	31*	-1%	1%	19%	58*	7%
O=C(Nc1cccc(NC(=O)c2cccc(F)c2)n1)c1cccc(F)c1	23*	-11%	2%	?	70*	-6%
SMILES	Cycloheximide cs	Giardia FBPA inh	Tb PYK inh	RE007 growth inh	Shiga inhibitor	LmPK inhibitor
COc1ccc(OCC(=O)Nc2cc3oc4ccccc4c3cc2OC)cc1	-2	3%	1%	-14%	-11	-4%
O=C1CSC(c2ccc(F)cc2)N1c1nnc(C23CC4CC(CC(C4)C2)C3)s1 (configuration not stated)	1	1%	.	.	-10	0%
COc1ccccc1C(=O)NC1CCCCCCC1	20*	5%	6%	?	102*	3%
c1ccc(Cc2nnc3sc(C4COc5ccccc5O4)nn23)cc1 (configuration not stated)	0	1%	-13%	?	1	-3%
Cc1nc(-c2coc3c(O)c(O)ccc3c2=O)cs1	.	14µM*	.	.	.	.
COc1cc(NC(=O)C2CCN(c3cnc4ccccc4n3)CC2)cc(OC)c1OC	.	.	8%	.	.	.
CCN(CC)c1ccc(C(=O)n2cnc3ccccc32)cc1	25*	-5%	4%	25%	68	1%
O=C(Nc1ccccc1)c1cccc(N2CCCC2=O)c1	34*	0%	-20%	2%	40*	-8%
Cc1oc(C(C)(C)C)cc1C(=O)Nc1ccc(C(=O)O)cc1	36*	7%	3%	12%	48	2%
CC1Cc2ccccc2N1C(=O)COC(=O)Cc1ccc(F)cc1 (configuration not stated)	.	.	0%	-8%	.	.
CC(c1ccccc1)n1c(-c2ccccc2F)n[nH]c1=S (configuration not stated)	-2	0%	?	5%	-11	?
COC(=O)c1cc(-c2ccc(Br)cc2)on1	-3	9%	-3%	-22%	-2	-4%
O=C(CCSc1ccc(F)cc1)NNC(=O)c1ccccc1Cl	.	.	-10%	8%	.	.
Cn1c(=NC(=O)c2ccc(F)cc2)sc2cc(Br)ccc21	.	.	-2%[15.4 µM]	.	.	.
O=[N+]([O-])c1nn(-c2ccc3c(c2)OCCO3)n(O)c1=NC1CCCC1	32*	-3%	-5%	10%	42*	-3%
CCOC(=O)C1(CCOc2ccccc2)CCN(Cc2ccc(O)c(OCC)c2)CC1	-4	8%	4%	-15%	-47	11%
Cc1cc(Br)c2c(c1)=C(c1sc(N3CCCCCC3)nc1O)C(=O)N=2	17*	1%	0%	-8%	63*	-3%
Cc1ccc(/C=C/c2onc(C)c2S(=O)(=O)N2CCC(C(=O)Nc3cc(C)ccc3C)CC2)cc1	.	.	-1%	.	.	.
Cc1cccc(N=C2NC(=O)/C(=C\c3cccs3)S2)c1	34*	1%	-5%	-15%	67*	-2%
NC(=O)c1cccc(-c2ccnc3c2CC(C(=O)NCc2ccccc2)O3)c1 (configuration not stated)	.	.	1%	-20%	.	.
O=C(Nc1nc2ccccc2c(=O)s1)c1ccco1	-2	-1%	-9%	?	5	-10%
CCC(C)Nc1nc2c(c(=O)[nH]c(=O)n2C)n1Cc1ccc(F)cc1 (configuration not stated)	.	.	-5%	.	.	.
COc1ccccc1C(=O)NC1CCSc2ccccc21 (configuration not stated)	-1	.	-14%	-10%	-19	-1%
COc1ccc2[nH]cc(C(=O)NCCc3ccccc3)c(=O)c2c1	20	3%	2%	5%	28*	4%
COc1ccc(NC(=O)Nc2nnc(Cc3ccc(OC)c(OC)c3)s2)cc1	-1	2%	5%	6%	-4	-3%
CCCCCNc1nc(-c2ccccc2)cs1	42*	-5%	.	.	80*	-15%

Assay outcomes as filed in PubChem.
